Assay results: the supplement of paper PMC13172266
Where a name gives a salt, the structure may show the parent alone.

How the values were obtained:
Assay in all cases: cell proliferation relative to vehicle (% of vehicle); higher = less growth inhibition
Conditions in all cases: 72 h
[1] = tested on: U2932 TK216-resistant clone 2
Summary of the method: (§1)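 A library of 348 targeted inhibitors was screened against the ABC-DLBCL cell line U2932, using parental cells and two clones made resistant to an ETS-targeting agent through repeated exposure over almost a year. The cells were cultured at 37°C and 5% CO2 in medium containing 10% FBS and treated at 500 nM or 50 nM for 72 h, after which MTT was added for 4 h, stopped with 25% SDS, and absorbance was read on a Cytation 3. Proliferation is given as the percentage of proliferating cells relative to the vehicle, DMSO.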

[2] = tested on: U2932 TK216-resistant clone 3
Summary of the method: as §1

[3] = tested on: U2932 parental
Summary of the method: as §1

Compound | cell proliferation ([1]; 50 nM) | cell proliferation ([1]; 500 nM) | cell proliferation ([2]; 50 nM) | cell proliferation ([2]; 500 nM) | cell proliferation ([3]; 50 nM) | cell proliferation ([3]; 500 nM)
Cn1c(CCCC(=O)O)nc2cc(N(CCCl)CCCl)ccc21 [Bendamustine HCl] | 111 | 108 | 102 | 102 | 99.3 | 90.2
CC(O)(CS(=O)(=O)c1ccc(F)cc1)C(=O)Nc1ccc(C#N)c(C(F)(F)F)c1 (centres undefined) [Bicalutamide] | 109 | 104 | 103 | 97.8 | 102 | 96.5
COc1ccc(C[C@H]2NC[C@H](O)[C@H]2OC(C)=O)cc1 [Anisomycin] | 55.2 | 25.4 | 69 | 29.3 | 66.9 | 20.5
CC1=C(O)C(=O)C=C2C1=CC=C1[C@@]2(C)CC[C@@]2(C)[C@@H]3C[C@](C)(C(=O)O)CC[C@]3(C)CC[C@]12C [Celastrol] | 77.9 | 18.8 | 85 | 27.8 | 80.6 | 24.1
O=P1(NCCCl)OCCCN1CCCl (centres undefined) [Ifosfamide] | 108 | 107 | 102 | 103 | 103 | 93.4
O=C(O)C(=O)c1cn(Cc2ccccc2)c2ccc(-c3ccc(OC(F)(F)F)cc3)cc12 [Tiplaxtinin (PAI-039)] | 99.5 | 93.1 | 100 | 98.5 | 102 | 99.3
O=S(=O)(CC1CS1)c1ccc(Oc2ccccc2)cc1 (centres undefined) | 102 | 97.6 | 98.2 | 104 | 95.5 | 99.7
Cn1cc(C2=C(c3cn(C4CCN(Cc5ccccn5)CC4)c4ccccc34)C(=O)NC2=O)c2ccccc21 | 110 | 103 | 99.8 | 97.1 | 103 | 107
COc1cc2c(cc1OC)C1CC(=O)C(CC(C)C)CN1CC2 (centres undefined) [Tetrabenazine (Xenazine)] | 101 | 96.2 | 106 | 107 | 103 | 93.2
O=C(O)CCCc1ccc(N(CCCl)CCCl)cc1 [Chloroambucil] | 101 | 99.4 | 98.4 | 101 | 99.7 | 98.7
C/C(=C\c1csc(C)n1)[C@@H]1C[C@@H]2O[C@@H]2CCC[C@H](C)[C@H](O)[C@@H](C)C(=O)C(C)(C)[C@@H](O)CC(=O)O1 [Epothilone A] | 12.4 | 10 | 7.03 | 9.75 | 9.49 | 10.1
CC(=O)OC(C)(C)/C=C/C(=O)[C@](C)(O)[C@H]1[C@H](O)C[C@@]2(C)[C@@H]3CC=C4[C@H](C[C@H](O)C(=O)C4(C)C)[C@]3(C)C(=O)C[C@]12C [Cucurbitacin B] | -2.74 | -3.79 | 0.167 | -2.48 | -0.672 | -0.512
N[C@@H]1C[C@H]1c1ccccc1 [Tranylcypromine (2-PCPA) HCl] | 108 | 107 | 111 | 102 | 101 | 100
Cc1sc2c(c1C)C(c1ccc(Cl)cc1)=N[C@@H](CC(=O)OC(C)(C)C)c1nnc(C)n1-2 | 91 | 58.9 | 77.2 | 57.4 | 92.1 | 55.1
